# Shown are actives, neighbours in structure and some others; about 1.3% of the full set was active somewhere.
# MEX-5 binding – MEX-5 zinc finger RNA-binding disruptors – biochemical, C. elegans, fluorescence polarization, MLPCN library, primary screen; hit rate 0.38% among 300,000; MEX-5/FITC-TCR2 RNA binding; hits give low values; Zinc finger protein mex-5 (Caenorhabditis elegans), Q9XUB2; activity score (negative = inhibition of binding), % at 10 µM; AID 1832, 2009;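 active means inhibition past about -25% in most replicates, and total fluorescence under double the plate's negative control median, limit read from the data; inconclusive means replicates evenly split on the limit, or fluorescence at least double controls; inactive means too little inhibition in most replicates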
# GLD-1 TGE inh – GLD-1/TGE RNA complex disruptors, primary screen, biochemical, fluorescence polarization. Female germline-specific tumor suppressor gld-1 (Caenorhabditis elegans), Q17339. purified GLD-1 + fluorescein TGE RNA. inhibition, % at 5.96 µM. hit rate 0.44% among 320,000. AID 2280, 2010;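 active means percent inhibition above a per-plate cutoff, the plate mean of test compounds plus 3 SD, cut at about 30% in these data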
# BCLXL inh – inhibitors of human Bcl-xL, primary screen, biochemical, fluorescence polarization, HTS; hit rate 0.7% among 320,000; inhibition, % at 10.9 µM; Bcl-2-like protein 1 (Homo sapiens), Q07817; GST-Bcl-xL / FITC-Bim BH3 peptide fluorescence polarization;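 active means inhibition above the mean of all tested compounds plus 3 SD, cutoff set per campaign, cut at about 30% in these data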;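 further: inhibitors lower millipolarization by displacing the labeled peptide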
# Target sequence (Q07817 whole entry, looked up): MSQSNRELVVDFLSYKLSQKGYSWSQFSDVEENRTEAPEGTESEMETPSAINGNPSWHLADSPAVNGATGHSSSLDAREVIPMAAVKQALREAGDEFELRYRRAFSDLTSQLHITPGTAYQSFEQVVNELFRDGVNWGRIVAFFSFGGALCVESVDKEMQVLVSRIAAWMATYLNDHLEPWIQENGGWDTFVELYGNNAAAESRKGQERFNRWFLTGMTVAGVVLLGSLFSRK
# E coli Lon inh – inhibitors of E. coli Lon protease, primary screen, biochemical, fluorescence polarization. purified E. coli Lon protease. inhibition, % at 7.94 µM. hit rate 0.42% among 360,000. AID 602123, 2011; in the data active means inhibition above about 13%, passing the limit was not always enough
# EBV gp42 block – Epstein-Barr virus gp42 inhibitors, primary screen, biochemical, uHTS, fluorescence polarization. Glycoprotein 42 (Epstein-Barr virus (strain AG876)), Q1HVG2. Fluorescence polarization binding assay, mP read-out. inhibition, % (tested at 21.74 µM). hit rate 0.42% among 220,000. AID 1085, 2008; in the data active means inhibition above about 50%
# Numbers stand for hits; – = inactive; ? = inconclusive; · = no result shown.
SMILES,MEX-5 binding,GLD-1 TGE inh,BCLXL inh,E coli Lon inh,EBV gp42 block
COCCOC(=O)C1=C(C)NC(=O)NC1c1c(Cl)nc2c(C)cccn2c1=O (configuration not stated),–,–,32,·,–
COC1(OC)N=C(N)C2(C#N)C(c3ccc(F)cc3)C12C#N (configuration not stated),–,–,–,–,–
CC(C)C1OC2(C)OC(=N)C1(C#N)C(C#N)(C#N)C2c1ccccc1 (configuration not stated),–,79.4,79.9,–,–
COc1ccc2cc(/C(C)=N/NC(=O)c3cc(C)oc3C)ccc2c1,·,·,·,–,·
Cc1cc(C)n(-c2ccc(C(=O)N3CCN(S(=O)(=O)c4ccc(Br)cc4Cl)CC3)cc2)n1,·,·,·,–,·
O=c1[nH]c(CSc2ncccn2)nc2c1cnn2-c1ccccc1,-26,–,–,–,–
Cc1ccc(C)c(NC(=O)Nc2ccc3c(c2)OCO3)c1,–,–,–,–,·
C[C@H](C(=O)CC(=O)OC(C)(C)C)[C@H](O)c1ccccc1,–,–,–,–,·
O=S(=O)(O)c1cc(O)c2c(O)c(N=Nc3cc(Cl)ccc3O)c(S(=O)(=O)O)cc2c1,-46.0,–,–,45.0,·
CC1C(=O)NN=C1C(=O)N/N=C/c1ccco1 (configuration not stated),-26.0,–,–,–,–
C=CCN1C(=O)/C(=C2/Sc3ccccc3N2CC)SC1=S,-30,–,–,–,·
COc1ccccc1OC(=O)Oc1ccccc1OC,·,·,·,–,·
C[C@@H]1CN([C@@H](C)CO)C(=O)CCCn2nncc2CO[C@H]1CN(C)S(=O)(=O)c1ccc2ccccc2c1,·,·,·,–,·
CN1C(=O)N(C)C2(c3ccccc3)Nn3c(s/c(=C/c4ccccc4F)c3=O)=NC12c1ccccc1 (configuration not stated),–,–,–,·,–
Cc1ccc(C(=O)O)cc1S(=O)(=O)Nc1ccccc1C(=O)NC1CC1,·,·,·,–,·
CCCCC1=CC2=C(c3ccco3)C(=O)C(C)(OC(=O)c3ccc(OC)cc3)C(=O)C2=CN1CCCN(CC)CC (configuration not stated),–,34,49,–,–
O=C(/C=C/N1CCOCC1)c1ccc(-c2ccccc2)cc1,-35.2,–,–,–,–
COc1ccc2[nH]c(C(=O)NCc3ccccc3)c(C)c2c1,–,–,–,–,·
COCCN(C(=O)COC(=O)c1cc2c(s1)CCC2)c1c(N)n(Cc2ccccc2)c(=O)[nH]c1=O,–,–,32,–,·
O=C(NC1CC1)C1=C[C@@H](c2c[nH]c3ccccc23)C[C@@H](OCc2ccc(CO)cc2)O1,–,–,38.8,–,–
CC(=O)c1ccc(S(=O)(=O)N(C)CCCC(=O)NCc2ccc3c(c2)OCO3)cc1,·,·,·,–,·
O=C(COC(=O)c1ccccc1SCC(=O)N1CCCC1)NCc1ccc(F)cc1,·,·,·,–,·
Cc1nc(S/C(=C/c2ccc(-c3cccc(Cl)c3)o2)C(=O)O)n[nH]1,-35,–,–,–,–
O=c1ccc2cccc([N+](=O)[O-])c2[nH]1,·,·,·,–,·
COc1cc(C(=O)NS(=O)(=O)c2ccccc2C)ccc1Cc1cn(C)c2ccc(NC(=O)OC3CCCC3)cc12,–,–,37,·,–
SMILES,MEX-5 binding,GLD-1 TGE inh,BCLXL inh,E coli Lon inh,EBV gp42 block
N=c1oc2cc(O)ccc2cc1C(=O)Nc1nc2ccccc2s1,–,–,–,–,54
Oc1ccccc1C=NC1=NN(c2cccc(C(F)(F)F)c2)CC1,–,–,–,–,112.9
C=CC1=C(C(=O)O)N2C(=O)[C@@H](NC(=O)/C(=N\O)c3csc(N)n3)[C@H]2SC1 (stereo in doubt),-25.6,–,–,–,·
O=C(NCc1cc(C(F)(F)F)ccc1Cl)c1cccc2c1C(=O)c1ccc(N3CCC(Cc4ccccc4)CC3)cc1S2(=O)=O,·,158.8,·,–,·
CCN(CC)C(=O)[C@H]1CC(CC(=O)NCCN2CCOCC2)C(=O)N2CCc3c([nH]c4ccc(OC)cc34)[C@]12C (some centres not stated),·,·,·,–,·
CCCCC1=CC2=CC(=O)C(C)(OC(=O)CC)C(=O)C2=CN1CCN1CCOCC1 (configuration not stated),–,–,31,·,–
O=C1/C(=C/c2cccc(F)c2)Oc2cc(O)ccc21,?,70,75,–,·
COC(=O)C1=C(C)N(Cc2ccccc2)C(=NCC(C)C)N[C@H]1c1ccccc1,?,31,44,·,·
CCn1c2ccccc2c(=O)c2ccccc21,-28,–,–,–,–
Cc1noc(/C=C/N(C)C)c1S(=O)(=O)N1CCC(C(=O)O)CC1,-30,–,–,–,–
Cc1cc(C=C2C(=O)c3ccccc3C2=O)c(C)n1-c1ccc(C(=O)O)cc1,–,–,–,–,–
CCOC(=O)c1c(-c2ccc(C)o2)csc1NC(=S)NC(=O)c1ccccc1Br,–,–,–,–,–

# Screening results as filed in PubChem BioAssay.
